# Measurements reported in PubChem BioAssay.
# Columns and labels:
# [1] = test system: Human papillomavirus type 1a protein E7 (residues 44-93); assay: HPV1a E7 fragment binders on microarrays, primary screen, biochemical, small-molecule microarray, residues 44-93, 635 nm fluorescence (AID 1108); details: small-molecule microarray binding, fluorescence 635 nm; higher = more signal;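 also: E7 fragment applied at 1 µg/mL in TBST for 1 h at 4 C; score combines spot fluorescence with its signal to noise ratio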
# [2] = modulators of HCV replicon luciferase signal, primary screen, HCV replication inhibitor project, Huh7 cells, luciferase reporter (AID 1109); details: 48 h, higher = more signal;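 also: huh7 hepatoma cells harbouring a luciferase neomycin HCV replicon reporter; luciferase luminescence as measure of HCV replicon replication; test concentration not given here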
# [3] = molecular target: Left-right determination factor 2 (Homo sapiens) (UniProt O00292); assay: LEFTY2 binders on small-molecule microarrays, primary screen, biochemical, small-molecule microarray, 635 nm fluorescence scan (AID 1110); details: LEFTY2 binding, higher = more signal
# Left-right determination factor 2 (Homo sapiens), sequence (O00292 whole entry, looked up): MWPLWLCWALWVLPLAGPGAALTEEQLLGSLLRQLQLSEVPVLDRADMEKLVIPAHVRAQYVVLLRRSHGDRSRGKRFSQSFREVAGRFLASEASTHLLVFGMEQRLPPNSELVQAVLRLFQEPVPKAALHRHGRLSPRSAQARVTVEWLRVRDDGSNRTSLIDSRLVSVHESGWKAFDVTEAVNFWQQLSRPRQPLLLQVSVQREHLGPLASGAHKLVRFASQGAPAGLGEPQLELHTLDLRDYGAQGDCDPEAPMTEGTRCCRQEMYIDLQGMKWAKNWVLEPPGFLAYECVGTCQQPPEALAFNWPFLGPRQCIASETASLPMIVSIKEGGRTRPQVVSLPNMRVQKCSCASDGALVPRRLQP
# [4] = molecular target: Calmodulin-1 (Homo sapiens) (UniProt P0DP23); assay: CALM1 binders on microarrays, EGTA buffer, profiling panel, biochemical, small-molecule microarray, Cy5-labelled CALM1 (AID 1111); details: Cy5-CALM1 binding fluorescence, higher = more signal;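 also: labelled calmodulin applied in Tris saline Tween buffer holding calcium plus EGTA and DTT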
# [5] = molecular target: Calmodulin-1 (Homo sapiens) (UniProt P0DP23); assay: calcium-bound CALM1 binders on microarrays, profiling panel, artefact control for SMM control-protein annotation, biochemical, small-molecule microarray, Cy5-labelled CALM1, plus calcium (AID 1112); details: Cy5-CALM1 binding fluorescence, higher = more signal;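 also: score merges spot fluorescence with signal to noise from triplicate slides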
# [6] = small-molecule microarray binders of probe aWnt5a, primary screen, biochemical, biotinylated probe, 635/667 nm fluorescence (AID 1113); details: higher = more signal;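 also: score merges 667 nm fluorescence intensity with signal-to-noise per printed feature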
# [7] = small-molecule microarray binders of probe aShh, primary screen, biochemical, biotinylated probe, 635/667 nm fluorescence (AID 1114); details: higher = more signal;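 also: probe is biotin-labelled aShh protein from a stem cell growth factor screen; measures binding of labelled protein to compounds printed on the slide; score merges feature fluorescence at 667 nm with signal-to-noise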
# [8] = small-molecule microarray binders of probe aNog, primary screen, biochemical, biotinylated probe, 635/667 nm fluorescence (AID 1115); details: higher = more signal;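 also: probe is biotinylated aNog protein used at 0.15 µg/mL for 1 h at 4 C; z-score combines 667 nm fluorescence of each spot with its signal to noise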
# [9] = molecular target: Torsin-1A-interacting protein 1 (Homo sapiens) (UniProt Q5JTV8); assay: LAP1 binders from COS7 cell lysate, primary screen, small-molecule microarray, 635/667 nm fluorescence (AID 1116); details: COS7-hLAP1 lysate binding, 635 nm fluorescence, higher = more signal
# Torsin-1A-interacting protein 1 (Homo sapiens), sequence (Q5JTV8 whole entry, looked up): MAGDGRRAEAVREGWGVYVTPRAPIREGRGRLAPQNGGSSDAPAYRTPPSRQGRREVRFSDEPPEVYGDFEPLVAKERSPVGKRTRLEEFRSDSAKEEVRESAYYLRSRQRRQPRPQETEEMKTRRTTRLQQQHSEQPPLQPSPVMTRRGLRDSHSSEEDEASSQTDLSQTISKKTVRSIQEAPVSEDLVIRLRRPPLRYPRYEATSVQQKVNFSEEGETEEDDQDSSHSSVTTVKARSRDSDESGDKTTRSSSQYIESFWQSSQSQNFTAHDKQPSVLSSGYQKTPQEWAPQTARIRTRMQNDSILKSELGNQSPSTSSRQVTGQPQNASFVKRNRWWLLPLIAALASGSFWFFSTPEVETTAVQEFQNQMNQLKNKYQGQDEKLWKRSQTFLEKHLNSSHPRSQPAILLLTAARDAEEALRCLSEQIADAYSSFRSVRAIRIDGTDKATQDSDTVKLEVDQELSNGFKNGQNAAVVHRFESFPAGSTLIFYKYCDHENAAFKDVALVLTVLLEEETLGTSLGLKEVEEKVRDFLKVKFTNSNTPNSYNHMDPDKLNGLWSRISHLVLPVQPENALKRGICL
# [10] = molecular target: Alpha-bungarotoxin (Bungarus multicinctus) (UniProt P60615); assay: alpha-bungarotoxin binders on microarray, profiling panel, artefact control for SMM control protein annotation, biochemical, small-molecule microarray, Alexa647 label, 635/667 nm fluorescence (AID 1117); details: alpha-BTX-A647 binding fluorescence, higher = more signal
# Alpha-bungarotoxin (Bungarus multicinctus), sequence (P60615 whole entry, looked up): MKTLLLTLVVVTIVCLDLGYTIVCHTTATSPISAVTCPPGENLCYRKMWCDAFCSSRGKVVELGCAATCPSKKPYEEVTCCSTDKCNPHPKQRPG
SMILES,composite z-score [1],z-score [2],composite z-score [3],composite z-score [4],composite z-score [5],composite z-score [6],composite z-score [7],composite z-score [8],composite z-score [9],composite z-score [10]
C[C@@]1([C@@H](NC(=O)c2cccs2)c2ccc(-c3ccccc3)cc2)C[C@H]1C1CCCCC1,-0.309,-1.47,-0.919,0.645,0.111,-0.302,-0.478,0.356,0.0643,-0.344
COC(=O)[C@]1(Cc2ccccc2CN=[N+]=[N-])N=C(c2ccc(OCCCO)cc2)O[C@@H]1c1ccccc1,-1.61,-3.19,-1.63,-0.103,0.128,-0.228,-0.0793,-0.361,-1.18,1.13
C/C=C/[C@@H](CCn1cc([C@H](O)c2ccccc2)nn1)[Si](C)(C)c1ccc(OC)cc1,0.434,-2.6,-1.32,-1.34,-1.35,-0.012,0.0639,-0.738,0.834,0.478
C[N+](C)(C)CCCCCCNC(=O)[C@H]1C[C@H]2C(=O)N3CCC[C@H]3C(=O)N2[C@H]1c1cccc(OCCO)c1,0.809,0.609,1.46,-0.205,-1.14,-0.135,0.171,-0.381,1.67,0.0895
COCCCNC(=O)[C@@]1(Cc2ccccc2CN=[N+]=[N-])N=C(c2ccc(OCCCO)cc2)O[C@H]1c1ccccc1N=[N+]=[N-],-0.0639,-2.3,0.0652,1.56,1,0.0388,0.291,-0.675,0.785,1.48
CCCCC(O)C1C=CC2C(=O)N(Cc3ccccc3)C(=O)C2N1n1cnnc1 (stereo not given),1.13,-1.09,0.23,0.0285,-0.163,-0.0087,0.13,-0.0351,0.208,0.274
[N-]=[N+]=NCc1ccccc1C[C@@]1(C(=O)NCCN2CCOCC2)N=C(c2ccc(OCCCO)cc2)O[C@@H]1c1ccccc1CN=[N+]=[N-],1.42,-2.7,0.461,1.68,0.191,0.0037,0.199,0.291,0.272,1.04
CN(C)CCCCNC(=O)[C@H]1C[C@H]2C(=O)N[C@@H](CCCC[N+](C)(C)C)C(=O)N2[C@H]1c1cccc(OCCO)c1,1.37,-0.156,0.206,0.285,-0.166,-0.0792,0.13,0.0286,0.116,0.112
C[N+](C)(C)CCCC[C@@H]1NC(=O)[C@@H]2C[C@H](C(=O)O)[C@H](c3cccc(OCCO)c3)N2C1=O,0.17,-0.208,-0.8,-0.705,0.417,-0.276,-0.0681,-0.326,-0.0851,-1.03
CN1C(=O)C2C=CC(C(O)c3ccc(F)cc3)N(N3CCCCC3)C2C1=O (stereo not given),0.491,0.269,-0.781,1.72,1.23,0.212,0.949,0.893,2.05,0.164
CC(C)N1CC=CC23O[C@@H]4C=CCOC(=O)[C@@H]4[C@H]2C(=O)N(CCCCCCO)[C@@H]3C1=O (stereo not given in full),-0.433,-0.761,-0.651,-0.815,-0.289,-0.18,-0.116,-0.223,2.03,-0.92
CN(C)CCCN1C(=O)[C@@]2(Cc3ccccc31)c1ccccc1C(=O)N(Cc1ccccc1)[C@H]2c1ccc(CO)cc1,0.118,-1.2,-0.0359,0.505,-0.258,-0.252,-0.289,-0.288,-0.123,0.648
C=C(C(=O)CC[C@H](OC(=O)c1cccnc1)c1ccc(OCCO)cc1)C(C)C,1.33,-3.29,0.242,0.098,-1.01,-0.0704,-0.142,-0.196,1.68,1.11
C=CCC(OC(C)=O)[C@@H]1[C@@H](N(Cc2cc3ccccc3o2)C(=O)Cc2ccc(OC)cc2)c2cc(OCCCO)ccc2N1C(=O)c1ccc(-c2ccccc2)cc1 (stereo not given in full),0.0962,-0.71,-0.214,-0.365,0.468,-0.0767,-0.147,-0.23,-0.113,0.0856
Cc1ccc(N2C(=O)c3ccccc3[C@](C)(C(=O)NC(C)C)[C@@H]2c2ccc(CO)cc2)nc1,-1.24,-0.406,-3.6,-1.12,-0.862,-0.219,-0.49,-0.441,0.177,0.24
C[N+](C)(C)CCCCCCNC(=O)[C@@H]1C[C@@H]2C(=O)NCC(=O)N2[C@@H]1c1ccc(O)cc1,1.33,1.33,0.549,0.334,-0.431,-0.124,-0.244,-0.196,1.03,1.9
Cc1ccc(S[C@]2(C(=O)NCc3ccccc3)CC(=O)N(C3Cc4ccccc4C3)[C@@H]2c2ccc(CO)cc2I)cc1,0.241,-1.63,-1.53,-0.733,-0.0933,-0.0896,-0.364,-0.0496,-0.129,1.3

SMILES,composite z-score [1],z-score [2],composite z-score [3],composite z-score [4],composite z-score [5],composite z-score [6],composite z-score [7],composite z-score [8],composite z-score [9],composite z-score [10]
O=C1c2ccccc2C(=O)C2CC([C@H]3Oc4ccccc4S(=O)(=O)N4CCC[C@@H]34)=CCC12 (stereo not given in full),-0.811,-1.34,0.0197,-0.488,0.184,-0.124,-0.0362,-0.273,0.123,0.0404
COC(=O)[C@@]1(Cc2ccccc2)[C@H]2c3cc(C(=O)N4CCCC4)n(CCO)c3C[C@H]2CN1C(=O)c1ccccc1,0.34,-1.02,0.167,2.71,1.07,0.853,0.436,0.922,3.95,1.48
C=CCC(OC(C)=O)[C@@H]1[C@@H](N(Cc2ccc(-c3ccccc3)cc2)C(=O)c2cccc3ccccc23)c2cc(OCCCO)ccc2N1C(=O)c1ccc2ccccc2n1 (stereo not given in full),0.0254,-0.281,-0.319,0.367,1.01,-0.224,-0.2,-0.158,0.0708,0.382
CCCC[C@H]1OB(O)C[C@H]2C1=C(COc1ccccc1)Cn1c(=O)n(-c3ccccc3)c(=O)n12,1.03,-0.917,0.375,0.292,-0.0404,-0.186,-0.16,-0.555,0.654,-0.334
COc1ccc(C#Cc2ccc3c(c2)[C@]2(C(=O)N3)[C@H](C(N)=O)[C@H]3C(=O)O[C@H](c4ccccc4)[C@H](c4ccccc4)N3[C@@H]2c2ccc(O)cc2)cc1,1.48,-2.51,0.422,0.539,0.686,-0.12,-0.0904,-0.215,1.09,1.05
COCCOC(=O)N1C(=O)[C@@]2(c3cc(C#CCCO)ccc31)[C@H](C(=O)NC[C@H](O)c1ccccc1)[C@H]1C(=O)O[C@H](c3ccccc3)[C@H](c3ccccc3)N1[C@@H]2c1ccccc1OCCO,1.43,-1.31,0.966,0.362,-0.354,0.287,0.323,1.36,1.12,0.784
COC(=O)[C@@]1(Cc2ccccc2)[C@H]2c3cc(C(=O)N4CCCC4)n(Cc4ccccc4)c3C[C@H]2CN1C(=O)c1ccccc1,1.45,-2.45,-0.347,1.42,0.168,0.0362,0.356,1.48,0.55,0.401
COCC(=C=CC[C@@H](O)c1ccccc1OCCO)C[C@@H](O)COCc1ccccc1,-0.0562,-0.868,-0.522,1.16,0.0936,0.0158,0.536,0.998,2.56,-0.18
O=C(N1CCOCC1)[C@@]1(CCS(=O)(=O)c2ccccc2)COC(c2ccc(OCCCO)cc2)=N1,0.901,-1.18,-1.21,1.25,0.0541,-0.124,0.314,-0.824,0.622,-0.422
CC(C)(C)OC(=O)CC[C@@]1(C(=O)N2CCCCC2)N=C(c2ccc(OCCCO)cc2)O[C@@H]1c1ccccc1N=[N+]=[N-],1.03,0.0393,0.503,1.07,0.398,0.0434,0.0638,1.92,1.27,0.451
COCCOC(=O)N1C(=O)[C@@]2(c3cc(C#Cc4ccc(OC)cc4)ccc31)[C@H](C(=O)N1CCc3cc(OC)c(OC)cc3C1)[C@H]1C(=O)O[C@H](c3ccccc3)[C@H](c3ccccc3)N1[C@@H]2c1ccc(O)cc1,1.13,-0.246,0.582,0.111,-0.575,0.0088,0.191,-0.407,0.575,1.78
COC(=O)[C@@]1(Cc2ccc(OC)cc2)[C@H]2c3cc(C(=O)N4CCCC4)n(CCc4ccc(O)c(OC)c4)c3C[C@H]2CN1C(=O)c1ccccc1,0.333,-0.917,-0.448,0.346,0.225,0.114,0.03,1.03,0.39,0.184
CCCc1cc2c(n1Cc1ccc(OC)cc1)C(C)C1CN(C(=O)c3ccccc3)C(C)(C(=O)OC)C21 (stereo not given),0.247,-2.16,-0.307,2.6,1.42,0.157,0.686,1.26,2.19,2.52
CC(C)CNC(=O)[C@@]1(c2ccc([N+](=O)[O-])cc2)CC(=O)N(C(C)C)[C@@H]1c1ccc(CO)cc1,0.212,-0.687,-1.53,-0.505,0.739,-0.12,-0.0738,-0.428,-0.534,-0.186
NC(=O)NCC#Cc1ccc2c(c1)[C@]1(C(=O)N2)[C@H](c2ccc(OCCO)cc2)N2[C@H](c3ccccc3)[C@H](c3ccccc3)OC(=O)[C@H]2[C@@H]1C(=O)N1CCN(c2ncccn2)CC1,0.833,-0.488,0.259,0.362,0.492,-0.0977,0.156,0.042,0.655,1.21
[N-]=[N+]=NCc1ccccc1[C@H]1OC(c2ccc(OCCCO)cc2)=N[C@@]1(Cc1ccccc1)C(N)=O,1.44,-1.46,-0.709,0.931,0.995,0.283,-0.0576,0.654,1.76,2.54
CCOC(=O)C[C@H]1[C@H](OC(=O)c2cc3ccccc3oc2=O)[C@@H](NC(=O)c2ccc3ccccc3n2)c2cc(OCCCO)ccc2N1C(=O)c1ccc2ccccc2n1,0.412,-2.04,1.09,-0.145,-0.36,0.172,0.01,-0.158,0.816,0.214
